The campaign covered roughly 16,000 compounds. About 2,600 (16%) were called active. Roughly 20% stayed inconclusive and do not appear here. Calls follow the shape of the dose curve; as a rule, active = well fitted curve in the direction sought with a large enough effect; inconclusive = small, poorly fitted or top-dose-only effect, or effect the other way; inactive = no such curve, though single readings can be large or run the other way. A selection follows.
Biological target: Cytochrome P450 2D6 (Homo sapiens) (UniProt P10635)
Sequence (P10635 whole entry, looked up): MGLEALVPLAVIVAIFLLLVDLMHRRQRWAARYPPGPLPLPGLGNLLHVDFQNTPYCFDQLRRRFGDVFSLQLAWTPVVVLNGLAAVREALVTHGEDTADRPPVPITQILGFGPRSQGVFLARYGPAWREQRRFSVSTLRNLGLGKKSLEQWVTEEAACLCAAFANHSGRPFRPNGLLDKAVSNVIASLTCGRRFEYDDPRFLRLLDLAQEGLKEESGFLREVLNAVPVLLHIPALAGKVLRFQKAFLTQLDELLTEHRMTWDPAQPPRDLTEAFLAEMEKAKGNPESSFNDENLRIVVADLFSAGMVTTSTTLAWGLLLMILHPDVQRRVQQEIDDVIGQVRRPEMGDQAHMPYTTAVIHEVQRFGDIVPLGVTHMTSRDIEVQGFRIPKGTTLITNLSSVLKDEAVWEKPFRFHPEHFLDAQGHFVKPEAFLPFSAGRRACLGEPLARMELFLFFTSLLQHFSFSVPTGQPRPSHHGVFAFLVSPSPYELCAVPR
Assay: Cytochrome panel assay with activity outcomes
Conditions: recombinant CYP, pro-luciferin dealkylation, luminescence, p450-cyp2d6; series mostly up to 57.1 µM
% is scaled to controls: 0 for no effect and ±100 for the full control effect.

Compound | AC50 | activity, negative = inhibition
S=C(NCCSCc1c(Cl)cccc1Cl)Nc1ccccc1 | 4.47 µM (active) | –
Cc1ccccc1N1C(=O)c2cc(S(N)(=O)=O)c(Cl)cc2N[C@H]1C | inactive | –
Cc1ccc(NC(=O)c2cc(Cl)nc3ccccc23)cc1 | 0.178 µM (active) | –
O=C(O)/C=C\C=C/c1ccc2c(c1)OCO2 | – | -10.2% [at 11.4 µM] (inactive)
O=C1C[C@H]2C(=O)[C@@H]1[C@@H](C(=O)O)[C@H]2C(=O)O | – | 11.5% [at 11.4 µM] (inactive)
CCOc1cccc2cc(C(N)=O)c(=NCc3ccccc3)oc12 | inactive | –
N#C/C(=C(\O)C(=O)O)c1ccc(-c2cccc3ccccc23)cc1 | – | 14.5% [at 11.4 µM] (inactive)
Cc1cccc(C)c1NC(=O)C(c1ccc(Cl)cc1Cl)N1CCCCC1 (configuration not stated) | 10 µM (active) | –
CCCN(C/C=C\I)[C@@H]1CCc2cccc(O)c2C1 | inactive | –
O=C(Nc1ccccc1)N1CCOCC1 | inactive | –
Cc1cccc(C)c1NC(=O)C(NC=O)c1ccccc1Cl (configuration not stated) | inactive | –
CSc1nc(C)cc(Nc2ccc(O)c(CN3CCOCC3)c2)n1 | – | -3.84% [at 11.4 µM] (inactive)
CCOC(=O)c1ccccc1NC(=O)/C(C)=C/C(=O)O | inactive | –
C=CCn1c(SCC(=O)Nc2c(C)n(C)n(-c3ccccc3)c2=O)nc2sc(C)c(-c3ccccc3)c2c1=O | inactive | –
Clc1ccc(C2=C3CCCCn4c(-c5ccccc5)c[n+](c43)C2)cc1 | 1 µM (active) | –
CC(OC(=O)Cn1c(C(F)(F)F)nc2ccccc21)C(N)=O (configuration not stated) | inactive | –
COc1cccc([C@@H]2Oc3ccc(OC)cc3/C(=N/O[C@@H](C)c3cn([C@H]4COC[C@H]4O)nn3)[C@@H]2O)c1 | – | -18.2% [at 11.4 µM] (inactive)
CC(CC(=O)O)(CC(=O)O)c1ccccc1 | – | 11.2% [at 11.4 µM] (inactive)
COC(=O)C/C=C\[C@@H](C)[C@@H]1C=C[C@H](OC(C)=O)[C@H](COC(C)=O)O1 | – | 13.8% [at 11.4 µM] (inactive)
CC[C@H]1CC[C@H]2[C@@H]3CC=C4C[C@H](OC(C)=O)[C@@H](N)C[C@@]4(C)[C@H]3CC[C@@]12C | – | -4.19% [at 11.4 µM] (inactive)
CCCC[C@@H]1C[C@H]1C(NC(=O)c1ccccc1)c1ccc(-c2ccccc2)cc1 (some centres not stated) | inactive | –

Compound | AC50 | activity, negative = inhibition
COc1ccc(NC(=O)CSc2nnc(C3CC3)n2-c2ccccc2)cc1 | inactive | –
COc1ccc2c(c1)CCc1sc(NC(=O)c3ccc(C)cc3)nc1-2 | inactive | –
COc1ccc2[nH]c(=O)c(NC(N)=S)nc2c1 | inactive | –
CCOC(=O)c1c(NC(=O)CCCN2CCOCC2)sc2c1CC(C)(C)OC2 | inactive | –
COc1ccc(NC(=O)N2CCCC3(CCNCC3)C2)cc1 | inactive | –
Cn1cccc1C(=O)N1CCC2(CCCN(c3ccccc3)C2)CC1 | inactive | –
CC(=O)Nc1nonc1NC(=O)c1ccc(C(C)(C)C)cc1 | 10 µM (active) | –
O=C(Nc1nnc(COc2ccc(Cl)cc2)s1)c1ccc([N+](=O)[O-])cc1 | inactive | –
CCc1cc2c(nc1CC)CCN(CC/C(C)=N/OCC[C@@H]1C=C[C@H](OC(C)=O)[C@H](COC(C)=O)O1)C2 | – | -5.93% [at 11.4 µM] (inactive)
CCN(CC)c1ccc2cc(C(C)=O)c(=O)oc2c1 | inactive | –
COc1cccc(C(CC(=O)Nc2cccc3ccccc23)NC(=O)c2ccccc2)c1 (configuration not stated) | inactive | –
COC(=O)CN(c1ccccn1)S(=O)(=O)c1ccccc1 | inactive | –
c1ccc(CN(CC2=NCCN2)c2ccccc2)cc1 | 2.51 µM (active) | –
C#CCSc1nnc(-c2cc3c(C(F)(F)F)nn(C)c3s2)n1C | inactive | –
Cc1cc(OC(=O)c2ccccc2Cl)cc(=O)n1C | inactive | –
CO[C@H]1COC(=O)C/C=C\[C@@H](C)[C@H](OC)COC(=O)[C@H]2CCCN2C(=O)C/C=C\[C@@H]1C | – | 18.5% [at 11.4 µM] (inactive)
COCCCNC(=O)C1CCN(S(=O)(=O)N(CC(C)C)CC(C)C)CC1 | inactive | –
Cc1cccc(CNc2ncncc2-c2ccc3c(c2)OCO3)c1 | 6.31 µM (active) | –
CC(=O)C[C@H](c1ccc([N+](=O)[O-])cc1)c1c(O)c2ccccc2oc1=O | inactive | –
Cc1cc(N2CCOCC2)nc2ccc(Cc3ccc4nc(N5CCOCC5)cc(C)c4c3)cc12 | – | -2.88% [at 11.4 µM] (inactive)
CCOc1ccccc1NC(=O)C1Cc2ccccc2CN1S(C)(=O)=O (configuration not stated) | inactive | –

Compound | AC50 | activity, negative = inhibition
C[C@@H](c1ccccc1)N1C(=O)[C@H]2[C@H]3[C@H](O)[C@H](O)C/C(=N/OCc4ccccc4)[C@H]3CC[C@@H]2C1=O | – | 6.68% [at 11.4 µM] (inactive)
C[n+]1cn(CC(O)COCc2ccccc2)c2ccccc21 (configuration not stated) | 1.12 µM (active) | –
C[C@@]12C=CC(=O)C=C1CC[C@@H]1[C@@H]2[C@H](O)C[C@]2(C)[C@@H]1CC[C@]2(O)C(=O)CO | inactive | –
COc1ccc(-c2cc(C(F)(F)F)n3nc(C(=O)NCc4ccco4)c(Cl)c3n2)cc1 | inactive | –
CNc1nc(Cl)nc(NC(C)(C)C)n1 | inactive | –
CC(CC(=O)Nc1ccc(Cl)c([N+](=O)[O-])c1)c1ccccc1 (configuration not stated) | 0.447 µM (active) | –
O=C(NC(=S)Nc1nc(-c2ccc(Br)cc2)cs1)c1cccnc1 | inactive | –
COC(=O)c1ccc(NC(=O)c2cc3sccc3n2C)cc1 | inactive | –
COc1ccc(-n2c(=O)c(-c3cccc(C#N)c3)nc3cnc(N4CCNCC4)nc32)cc1 | inactive | –
Cn1c(SCC(=O)NC2CC2)nnc1-c1cccc(NC(=O)c2ccccc2F)c1 | inactive | –
CC(C)=NO[C@@H](C)c1cn([C@@H]2COC[C@@H]2O)nn1 | – | 14.3% [at 11.4 µM] (inactive)
COc1cc(C)c(Br)cc1S(=O)(=O)NCc1ccccc1 | inactive | –
OCCN1CCN(CCOc2cccc(Cl)c2)CC1 | 5.01 µM (active) | –
COC(=O)c1[nH]c2cc(OC)ccc2c1NC(=O)c1nonc1C | inactive | –
CC(CC(=O)O)CC(=O)Nc1ccc(S(N)(=O)=O)cc1 (configuration not stated) | inactive | –
C=CCNC(=O)C1CCN(S(=O)(=O)CC)CC1 | inactive | –
COc1cccc(Nc2ncc3ncc(=O)n(C4CC4)c3n2)c1 | inactive | –
O=C(O)[C@@H]1CS[C@@]2(CCCN(Cc3ccccc3)C2)N1 | – | -2.15% [at 11.4 µM] (inactive)
CN(/C=C/C(=O)C(F)(F)F)Cc1ccccc1 | inactive | –
Cc1cccc(NC(=O)Cn2c(=O)oc3ccccc32)c1 | 3.16 µM (active) | –

From PubChem BioAssay AID1851 (National Center for Advancing Translational Sciences (NCATS), 2009)
